Screening data (PubChem)
TR SRC2 fluor cs – Texas Red fluorescence interference in TRb-SRC2 counter-screen; hit rate 0.29% among 280,000; Potency, µM (highest dose often 106 µM), for inactives: top-dose fluorescence change, negative = quenching; TRb/SRC2 Texas Red total fluorescence interference; active = well fitted curve in either direction with a large enough effect; inconclusive = small, poorly fitted or top-dose-only effect; note: potency is the fitted concentration of half-maximal effect; % is set by controls: 0 for no effect and ±100 for the full control effect
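Human TRb ligand-binding domain at 0.6 uM with 20 nM Texas Red SRC2 peptide in Tris buffer containing 1 uM T3 and 5% DMSO, incubated with compound 5 h at ambient temperature. Total fluorescence (555/632 nm) calculated as parallel + 2 × perpendicular.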
USP2a inh – inhibitors of human ubiquitin-specific protease USP2a; Potency, µM (titrated, usually from 38.3 µM), inactives show at the top dose activity change, negative = inhibition, most hits filed as inhibitors; hit rate 0.01% among 330,000; O75604; USP2 core, Ub-CHOP2 coupled fluorogenic reporter, 485/531;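 note: potency is the fitted concentration of half-maximal effect; plate controls were DMSO wells for no effect and full inhibition by NEM control for full effect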
Target sequence (O75604 whole entry, looked up): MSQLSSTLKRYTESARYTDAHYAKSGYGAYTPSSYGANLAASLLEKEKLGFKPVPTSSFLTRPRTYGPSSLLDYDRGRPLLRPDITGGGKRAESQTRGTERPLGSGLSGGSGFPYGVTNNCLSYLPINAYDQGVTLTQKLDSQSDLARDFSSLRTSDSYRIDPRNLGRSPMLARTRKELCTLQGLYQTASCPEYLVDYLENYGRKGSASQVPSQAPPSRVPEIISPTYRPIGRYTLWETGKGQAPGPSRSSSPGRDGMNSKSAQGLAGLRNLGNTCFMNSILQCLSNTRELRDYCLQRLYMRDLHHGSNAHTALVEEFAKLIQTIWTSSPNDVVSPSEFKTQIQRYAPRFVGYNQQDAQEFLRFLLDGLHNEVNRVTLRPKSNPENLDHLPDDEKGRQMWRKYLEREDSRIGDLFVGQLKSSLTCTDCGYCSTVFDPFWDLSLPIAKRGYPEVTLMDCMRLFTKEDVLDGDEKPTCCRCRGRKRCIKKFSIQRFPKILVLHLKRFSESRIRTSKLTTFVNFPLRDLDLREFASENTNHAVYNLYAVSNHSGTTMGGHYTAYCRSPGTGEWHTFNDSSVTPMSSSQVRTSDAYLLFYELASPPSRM
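Deubiquitinase activity read as fluorescence (485/531 nm) after Ub-CHOP2 cleavage activates the enterokinase reporter on its substrate; USP2 core 10nM, Ub-CHOP2 and substrate 25nM each, 30min compound preincubation then 60min RT; data normalized to NEM, curves fitted.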
CBFb-RUNX1 inh – inhibitors of human CBF-beta and RUNX1 interaction; Q01196+Q13951; 230,000 tested, under 10 active; AID 1477; Potency, µM (series often up to 59.8 µM), for inactives: at the highest dose activity, negative = inhibition, actives largely listed as inhibitors; AlphaScreen CBFb-His/RUNX1-biotin binding, biochemical; note: % of control where 0% means no effect
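Room-temperature protein-protein interaction test with 30 nM each of His-tagged CBF-beta and biotinylated RUNX1, 15 min with compound, then 90 min with nickel plus streptavidin beads. Signal read in AlphaScreen mode.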
Eya2 inh – blocks the phosphatase activity of human Eya2; recombinant Eya2, OMFP fluorescence dephosphorylation (OMFP is methylfluorescein phosphate); hit rate 0.006% among 330,000; AID 488837; Potency, µM (titrated, usually from 76.9 µM), inactives show top-dose activity, negative = inhibition, actives largely listed as inhibitors; note: potency is the fitted concentration of half-maximal effect; % is set by controls: 0 for no effect and ±100 for the full control effect
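Eya2 (0.2 uM) preincubated 10 min at ambient with compound, then OMFP substrate added at 50 uM; 10 min reaction in 50 mM HEPES pH 7.5, 50 mM NaCl, 5 uM MgCl2, 0.05% BSA, 1 mM DTT. Fluorescence read at Ex 485/Em 525 nm.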
TRb SRC2 PPI – inhibitors of human thyroid hormone receptor beta-SRC2 interaction; Potency, µM (highest dose often 106 µM), inactives show top-dose activity change, negative = inhibition, most hits filed as inhibitors; TRbeta-SRC2 peptide binding, fluorescence polarization; receptor liganded with 1 µM T3; P10828; hit rate 0.065% among 280,000; AID 1469;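 note: potency is the fitted concentration of half-maximal effect; plate controls were bound peptide for no effect and peptide without receptor for full effect; nearly all actives have a fitted effect of over 50% in size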
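Human TRb ligand-binding domain (0.6 uM) is mixed with 20 nM Texas Red SRC2 peptide and 1 uM T3; after compound addition and 5 hr at ambient temperature, polarization is measured and normalized to unbound and bound controls.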
TSHR antag – antagonists of human thyroid stimulating hormone receptor | TSHR-expressing cells, TSH-stimulated cAMP HTRF, 2 h; active compounds read low | activity change, negative = inhibition, % at 11.5 µM | hit rate 0.2% among 330,000 | AID 504810 | P16473;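 active = activity change below a set negative limit, meaning inhibition stronger than a set level, cut at about -70% in these data; inconclusive = activity change between two set negative limits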; note: % is set by controls: 0 for no effect and ±100 for the full control effect
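Inhibition of cAMP made by TSHR-expressing cells under TSH stimulation (4nM final, EC80; 2 h, 37 deg C) is quantified with a one-step lysis HTRF kit, anti-cAMP cryptate versus cAMP-d2.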
* hit, by the source's call; [ ] = dose if it differs, or a comment. Most compounds without a hit are left out; they make up all but 0.38% or so of the library. Unless noted, calls come from the whole dose curve; as a rule, active = well fitted curve in the direction sought with a large enough effect; inconclusive = small, poorly fitted or top-dose-only effect, or another doubt; inactive = no such curve, though single readings can be large; an effect the other way counts as inactive or inconclusive.

`O=C(CSc1nncs1)N1c2ccccc2Sc2ccccc21` gave TR SRC2 fluor cs 2%, USP2a inh -6%, CBFb-RUNX1 inh -5%, Eya2 inh 14%, TRb SRC2 PPI 3% and TSHR antag -71*.
For CC(Sc1nnc2ccc3ccccc3n12)C(=O)Nc1ccc(Cl)cc1 (stereo not given) the results were TR SRC2 fluor cs 1% and TRb SRC2 PPI 0%.
`CCCCCc1ccc(N)cc1` gave TR SRC2 fluor cs 1%[201 µM] and TRb SRC2 PPI -7%[201 µM].
Cc1ccc(NC(=O)CSc2nc3nccnc3c(=O)n2CCc2c[nH]c3ccccc23)cc1 was read as TR SRC2 fluor cs 25µM*[quencher] and TRb SRC2 PPI inconclusive.
`CC1(C)C(=O)N(Br)C(=O)N1Cl` gave TR SRC2 fluor cs -2%[201 µM] and TRb SRC2 PPI 1%[201 µM].
Screening COC(=O)C1=C[C@@H](C(=O)OC)C2C3=C(C(=O)[C@]2(C)NC(=O)c2ccccc2)[C@H](C)[C@@H]2C(=O)N(C)C(=O)[C@@H]2[C@@H]3C1 (stereo not given in full) returned TR SRC2 fluor cs 0%, CBFb-RUNX1 inh 11% and TRb SRC2 PPI -10%.
For CCCNc1c(NS(=O)(=O)c2ccc(Br)cc2)c(=O)oc2ccccc12 the results were USP2a inh -2%, Eya2 inh 3% and TSHR antag -147*.
Screening CCCCCCCCCCOc1cc(OCCCCCCCCCC)cc(N(CC(=O)O)CC(=O)O)c1 returned TR SRC2 fluor cs -7%, CBFb-RUNX1 inh 29% and TRb SRC2 PPI -9%.
`CCC(C)NC(=O)c1cc2n(n1)CCCN(Cc1ccc(C)cc1)C2=O` (stereo not given) gave TR SRC2 fluor cs 2% and TRb SRC2 PPI 2%.
Screening Cn1c(=O)c([N+](=O)[O-])c(Cl)c2ccccc21 returned TR SRC2 fluor cs -3%, USP2a inh 0%, CBFb-RUNX1 inh 1%, Eya2 inh 12%, TRb SRC2 PPI -1% and TSHR antag -83*.
For CN(C)c1ccc2c(-c3ccccc3)c3ccc(=[N+](C)C)cc-3oc2c1 the results were TR SRC2 fluor cs 0.89µM*[fluorescent] and TRb SRC2 PPI 0.1µM*.
Screening CC(=O)c1cccc(NC(=O)CCCSc2ccccc2)c1 returned USP2a inh -1%, Eya2 inh 14% and TSHR antag -81*.
CCN1CC2=C(OC(N)=C(C#N)C2c2ccccc2)/C(=C\c2ccccc2)C1 (stereo not given) was read as TR SRC2 fluor cs 45µM*[fluorescent], USP2a inh -4%, CBFb-RUNX1 inh -10%, Eya2 inh 5%, TRb SRC2 PPI 45µM* and TSHR antag -6.
`Cc1oc(-c2ccc(C(=O)N(C)Cc3ccccc3)cc2)nc1CN1CCc2ccccc21` gave TR SRC2 fluor cs inconclusive and TRb SRC2 PPI -5%.
For Cc1cccc(-c2csc(N3CCC(C(N)=O)CC3)n2)c1 the results were TSHR antag -6.
CCOC(=O)N1C(COCc2ccccc2)C=CCS1(=O)=O (stereo not given) was read as TR SRC2 fluor cs -1%, CBFb-RUNX1 inh 11% and TRb SRC2 PPI 1%.
`CCC(/C=C1\Sc2ccc(OC)cc2N1CCO)=C\c1sc2ccc(OC)cc2[n+]1CCO` gave TR SRC2 fluor cs 50µM*[fluorescent], USP2a inh 2%, CBFb-RUNX1 inh inconclusive, Eya2 inh -19%, TRb SRC2 PPI inconclusive and TSHR antag 3.
For Cc1ccc2nc(-c3ccc(NC(=O)COc4ccc(Br)cc4Br)cc3)sc2c1 the results were TR SRC2 fluor cs 0.32µM*[quencher] and TRb SRC2 PPI -30%[53 µM].
COc1ccc(-c2csc(NC(=O)CSc3nc(SC)ns3)n2)cc1 was read as TR SRC2 fluor cs 1%, USP2a inh 1%, CBFb-RUNX1 inh -21%, Eya2 inh -4%, TRb SRC2 PPI 7% and TSHR antag -74*.
Screening Oc1ccc(N=Cc2ccc(OCc3ccccc3)cc2)cc1 returned TR SRC2 fluor cs 13%, USP2a inh 2%, CBFb-RUNX1 inh -23%, Eya2 inh -13%, TRb SRC2 PPI 40µM* and TSHR antag -6.
CCc1ccc(NS(=O)(=O)c2cc3[nH]c(=O)c(=O)[nH]c3cc2C)cc1 was read as USP2a inh 0%, Eya2 inh 10% and TSHR antag -140*.
Screening CCC(=O)c1ccc(NC(C)=O)cc1O returned TR SRC2 fluor cs -2%, USP2a inh 10%, CBFb-RUNX1 inh 0%, Eya2 inh inconclusive, TRb SRC2 PPI 1% and TSHR antag -4.
Cc1nnc(Sc2cc(NCCO)c([N+](=O)[O-])c3nonc23)s1 was read as TR SRC2 fluor cs -2%, USP2a inh 2%, CBFb-RUNX1 inh 5%, Eya2 inh 3%, TRb SRC2 PPI 2% and TSHR antag -50.
C=C(C)C(=O)OCC[N+](C)(C)C was read as TR SRC2 fluor cs -1%[201 µM] and TRb SRC2 PPI 0%[201 µM].
For COc1ccc(OC)c(NC(=O)CN2CCCN(Cc3ccccc3Cl)S2(=O)=O)c1 the results were TR SRC2 fluor cs 0% and TRb SRC2 PPI 2%.
CCc1cccc(C)c1NC(=O)CN1C(=O)C2(SCC(=O)N2c2cccc(F)c2)c2ccccc21 (stereo not given) was read as TR SRC2 fluor cs 20µM*[quencher] and TRb SRC2 PPI -24%.
`Cc1ccc(Cl)cc1NC(=O)CN1C(=O)C(C)(C)c2cc(S(=O)(=O)N3CCCCC3)ccc21` gave TR SRC2 fluor cs 0.0045µM*[quencher] and TRb SRC2 PPI -20%.
O=S(=O)(Nc1ccc(-c2ccc(N3CCCCCC3)nn2)cc1)c1ccc(C(F)(F)F)cc1 was read as TR SRC2 fluor cs -17% and TRb SRC2 PPI -3%.
